# Many of the other results were omitted from the sample, so the strongest signals are more common in it than they were.
# B1: PNGase F (Flavobacterium meningosepticum) (protein)
# chain: GIPAPADNTVNIKTFDKVKNAFGDGLSQSAEGTFTFPADVTAVKTIKMFIKNECPNKTCDEWDRYANVYVKNKTTGEWYEIGRFITPYWVGTEKLPRGLEIDVTDFKSLLSGNTELKIYTETWLAKGREYSVDFDIVYGTPDYKYSAVVPVVQYNKSSIDGVPYGKAHTLALKKNIQLPTNTEKAYLRTTISGWGHAKPYDAGSRGCAEWCFRTHTIAINNSNTFQHQLGALGCSANPINNQSPGNWTPDRAGWCPGMAVPTRIDVLNNSLIGSTFSYEYKFQNWTNNGTNGDAFYAISSFVIAKSNTPISAPVVTNLDPHHHHHH
# Experiments:
# Test in all cases: glycan array binding signal (z-score within array); higher = stronger binding
# Settings in all cases: glycan notation: IUPAC condensed, linker removed
# [1] = target: Fuc(a1-2)Gal(b1-3)GalNAc(b1-3)Gal
# How it was run: (§1)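 The Consortium for Functional Glycomics database supplied 3228 glycan arrays, of which those lacking an available protein sequence were dropped. The binding signal, a within-array Z-score, was averaged across arrays of the same protein sequence and across linkers. Negative scores can be read as non-binding.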
# [2] = target: Fuc(a1-2)Gal(b1-3)GlcNAc6S
# How it was run: as §1
# [3] = target: Fuc(a1-2)Gal3S(b1-4)GlcNAc
# How it was run: as §1
# [4] = target: Fuc(a1-2)[Gal(a1-3)]Gal(b1-3)GalNAc(b1-3)Gal(a1-4)Gal(b1-4)Glc
# How it was run: as §1
# [5] = target: Fuc(a1-2)[Gal(a1-3)]Gal(b1-3)GlcNAc(b1-6)GalNAc
# How it was run: as §1
# [6] = target: Fuc(a1-2)[Gal(a1-3)]Gal(b1-4)GlcNAc(b1-2)Man(a1-3)[Fuc(a1-2)[Gal(a1-3)]Gal(b1-4)GlcNAc(b1-2)Man(a1-6)]Man(b1-4)GlcNAc(b1-4)GlcNAc
# How it was run: as §1
# [7] = target: Fuc(a1-2)[Gal(a1-3)]Gal(b1-4)GlcNAc(b1-3)GalNAc
# How it was run: as §1
# [8] = target: Fuc(a1-2)[Gal(a1-3)]Gal(b1-4)GlcNAc(b1-3)[Fuc(a1-2)[Gal(a1-3)]Gal(b1-4)GlcNAc(b1-6)]GalNAc
# How it was run: as §1
# [9] = target: Fuc(a1-2)[Gal(a1-3)]Gal(b1-4)GlcNAc(b1-6)GalNAc
# How it was run: as §1
# [10] = target: Fuc(a1-2)[Gal(a1-3)]Gal(b1-4)[Fuc(a1-3)]Glc
# How it was run: as §1
# [11] = target: Fuc(a1-3)[Gal(b1-4)]GlcNAc
# How it was run: as §1
# [12] = target: Fuc(a1-3)[Gal(b1-4)]GlcNAc(b1-2)Man
# How it was run: as §1
# [13] = target: Fuc(a1-3)[Gal(b1-4)]GlcNAc(b1-6)[Gal(b1-3)GlcNAc(b1-3)]Gal(b1-4)Glc
# How it was run: as §1
# Fuc(a1-4)GlcNAc = target: Fuc(a1-4)GlcNAc
# How it was run: as §1
# [14] = target: Gal(b1-3)GalNAc(b1-3)Gal(a1-4)Gal(b1-4)Glc
# How it was run: as §1
# [15] = target: Gal(b1-3)GlcNAc(b1-3)GalNAc
# How it was run: as §1
# [16] = target: Gal(b1-3)[GlcNAc(b1-6)]GalNAc
# How it was run: as §1
# [17] = target: Gal(b1-3)[Neu5Ac(b2-6)]GalNAc
# How it was run: as §1
# [18] = target: Gal(b1-4)GlcNAc(b1-3)Gal(b1-4)GlcNAc(b1-2)[Gal(b1-4)GlcNAc(b1-3)Gal(b1-4)GlcNAc(b1-6)]Man(a1-6)[Gal(b1-4)GlcNAc(b1-3)Gal(b1-4)GlcNAc(b1-2)Man(a1-3)]Man(b1-4)GlcNAc(b1-4)GlcNAc
# How it was run: as §1
# [19] = target: Gal(b1-4)GlcNAc(b1-3)GalNAc
# How it was run: as §1
# [20] = target: Gal(b1-4)GlcNAc(b1-3)[Gal(b1-4)GlcNAc(b1-6)]Gal(b1-4)GlcNAc
# How it was run: as §1
# [21] = target: Gal(b1-4)GlcNAc(b1-3)[GlcNAc(b1-6)]Gal(b1-4)GlcNAc
# How it was run: as §1
# [22] = target: Gal(b1-4)GlcNAc(b1-6)[Gal(b1-4)GlcNAc(b1-3)]GalNAc
# How it was run: as §1
# Gal(b1-6)Gal = target: Gal(b1-6)Gal
# How it was run: as §1
# [23] = target: Gal3S(b1-4)[Fuc(a1-3)]GlcNAc6S
# How it was run: as §1
# Gal3S4S(b1-4)GlcNAc = target: Gal3S4S(b1-4)GlcNAc
# How it was run: as §1
# Gal3S6S(b1-4)GlcNAc6S = target: Gal3S6S(b1-4)GlcNAc6S
# How it was run: as §1
# Gal6S(b1-4)Glc6S = target: Gal6S(b1-4)Glc6S
# How it was run: as §1
# GlcA(b1-3)GlcNAc = target: GlcA(b1-3)GlcNAc
# How it was run: as §1
# [24] = target: GlcNAc(a1-3)Gal(b1-4)GlcNAc
# How it was run: as §1
# [25] = target: GlcNAc(a1-4)Gal(b1-4)GalNAc
# How it was run: as §1
# [26] = target: GlcNAc(b1-2)[GlcNAc(b1-4)]Man(a1-3)[GlcNAc(b1-4)][GlcNAc(b1-2)[GlcNAc(b1-6)]Man(a1-6)]Man(b1-4)GlcNAc(b1-4)[Fuc(a1-6)]GlcNAc
# How it was run: as §1
# [27] = target: GlcNAc(b1-3)Gal(b1-4)GlcNAc
# How it was run: as §1
# [28] = target: GlcNAc(b1-3)Gal(b1-4)GlcNAc(b1-3)Gal(b1-4)GlcNAc(b1-3)Gal(b1-4)GlcNAc(b1-3)Gal(b1-4)GlcNAc(b1-2)[GlcNAc(b1-3)Gal(b1-4)GlcNAc(b1-3)Gal(b1-4)GlcNAc(b1-3)Gal(b1-4)GlcNAc(b1-3)Gal(b1-4)GlcNAc(b1-6)]Man(a1-6)[GlcNAc(b1-3)Gal(b1-4)GlcNAc(b1-3)Gal(b1-4)GlcNAc(b1-3)Gal(b1-4)GlcNAc(b1-3)Gal(b1-4)GlcNAc(b1-2)Man(a1-3)]Man(b1-4)GlcNAc(b1-4)[Fuc(a1-6)]GlcNAc
# How it was run: as §1
# GlcNAc(b1-3)Man = target: GlcNAc(b1-3)Man
# How it was run: as §1
# GlcNAc(b1-4)GlcNAc = target: GlcNAc(b1-4)GlcNAc
# How it was run: as §1
# GlcNAc(b1-6)GalNAc = target: GlcNAc(b1-6)GalNAc
# How it was run: as §1
# [29] = target: Man(a1-2)Man(a1-2)Man(a1-3)Man
# How it was run: as §1
# [30] = target: Neu5Ac(a2-3)Gal(b1-3)GalNAc(b1-4)[Neu5Ac(a2-3)]Gal(b1-4)Glc
# How it was run: as §1
# Neu5Ac(a2-3)Gal(b1-4)Glc = target: Neu5Ac(a2-3)Gal(b1-4)Glc
# How it was run: as §1
# [31] = target: Neu5Ac(a2-3)Gal(b1-4)GlcNAc(b1-3)Gal(b1-4)GlcNAc(b1-3)[Neu5Ac(a2-3)Gal(b1-4)GlcNAc(b1-3)Gal(b1-4)GlcNAc(b1-6)]GalNAc
# How it was run: as §1
# [32] = target: Neu5Ac(a2-3)[Neu5Ac(a2-6)]GalNAc
# How it was run: as §1
# Neu5Ac(a2-6)Gal = target: Neu5Ac(a2-6)Gal
# How it was run: as §1
# [33] = target: Neu5Ac(a2-6)Gal(b1-4)GlcNAc(b1-2)Man(a1-3)[Neu5Ac(a2-6)Gal(b1-4)GlcNAc(b1-2)Man(a1-6)]Man(b1-4)GlcNAc(b1-4)GlcNAc
# How it was run: as §1
# [34] = target: Neu5Ac(a2-6)Gal(b1-4)GlcNAc(b1-3)Gal(b1-4)GlcNAc(b1-3)[Neu5Ac(a2-6)Gal(b1-4)GlcNAc(b1-3)Gal(b1-4)GlcNAc(b1-6)]GalNAc
# How it was run: as §1
# [35] = target: Neu5Ac(a2-6)Gal(b1-4)GlcNAc(b1-6)[Gal(b1-3)GlcNAc(b1-3)]Gal(b1-4)Glc
# How it was run: as §1
# [36] = target: Neu5Ac(a2-6)Gal(b1-4)GlcNAc6S
# How it was run: as §1
# Neu5Ac(a2-8)Neu5Ac = target: Neu5Ac(a2-8)Neu5Ac
# How it was run: as §1
# [37] = target: Neu5Ac(a2-8)Neu5Ac(a2-3)Gal(b1-3)GalNAc(b1-4)[Neu5Ac(a2-3)]Gal(b1-4)Glc
# How it was run: as §1
# Neu5Gc(a2-3)Gal(b1-4)Glc = target: Neu5Gc(a2-3)Gal(b1-4)Glc
# How it was run: as §1
# [38] = target: Neu5Gc(a2-3)Gal(b1-4)GlcNAc
# How it was run: as §1
# [39] = target: Neu5Gc(a2-6)Gal(b1-4)GlcNAc
# How it was run: as §1
binder,measurement,setting,value
B1,glycan array binding signal (z-score),[1],1.61
same,glycan array binding signal (z-score),[2],-0.123
same,glycan array binding signal (z-score),[3],-0.157
same,glycan array binding signal (z-score),[4],0.033
same,glycan array binding signal (z-score),[5],-0.032
same,glycan array binding signal (z-score),[6],-0.273
same,glycan array binding signal (z-score),[7],-0.226
same,glycan array binding signal (z-score),[8],1.46
same,glycan array binding signal (z-score),[9],0.476
same,glycan array binding signal (z-score),[10],-0.16
same,glycan array binding signal (z-score),[11],0.02
same,glycan array binding signal (z-score),[12],0.163
same,glycan array binding signal (z-score),[13],-0.308
same,glycan array binding signal (z-score),Fuc(a1-4)GlcNAc,2.72
same,glycan array binding signal (z-score),[14],0.036
same,glycan array binding signal (z-score),[15],-0.268
same,glycan array binding signal (z-score),[16],-0.166
same,glycan array binding signal (z-score),[17],-0.337
same,glycan array binding signal (z-score),[18],1.63
same,glycan array binding signal (z-score),[19],-0.281
same,glycan array binding signal (z-score),[20],-0.219
same,glycan array binding signal (z-score),[21],1.78
same,glycan array binding signal (z-score),[22],-0.289
same,glycan array binding signal (z-score),Gal(b1-6)Gal,0.208
same,glycan array binding signal (z-score),[23],0.165
same,glycan array binding signal (z-score),Gal3S4S(b1-4)GlcNAc,-0.092
same,glycan array binding signal (z-score),Gal3S6S(b1-4)GlcNAc6S,-0.035
same,glycan array binding signal (z-score),Gal6S(b1-4)Glc6S,-0.41
same,glycan array binding signal (z-score),GlcA(b1-3)GlcNAc,-0.118
same,glycan array binding signal (z-score),[24],-0.344
same,glycan array binding signal (z-score),[25],1.26
same,glycan array binding signal (z-score),[26],-0.395
same,glycan array binding signal (z-score),[27],-0.264
same,glycan array binding signal (z-score),[28],-0.3
same,glycan array binding signal (z-score),GlcNAc(b1-3)Man,3.03
same,glycan array binding signal (z-score),GlcNAc(b1-4)GlcNAc,10.4
same,glycan array binding signal (z-score),GlcNAc(b1-6)GalNAc,-0.018
same,glycan array binding signal (z-score),[29],1.49
same,glycan array binding signal (z-score),[30],-0.289
same,glycan array binding signal (z-score),Neu5Ac(a2-3)Gal(b1-4)Glc,2.16
same,glycan array binding signal (z-score),[31],-0.043
same,glycan array binding signal (z-score),[32],0.36
same,glycan array binding signal (z-score),Neu5Ac(a2-6)Gal,-0.129
same,glycan array binding signal (z-score),[33],-0.391
same,glycan array binding signal (z-score),[34],-0.278
same,glycan array binding signal (z-score),[35],-0.207
same,glycan array binding signal (z-score),[36],-0.286
same,glycan array binding signal (z-score),Neu5Ac(a2-8)Neu5Ac,-0.021
same,glycan array binding signal (z-score),[37],-0.328
same,glycan array binding signal (z-score),Neu5Gc(a2-3)Gal(b1-4)Glc,0.187
same,glycan array binding signal (z-score),[38],2.36
same,glycan array binding signal (z-score),[39],-0.046

# — the supplement of paper PMC8728848
